For some of these results: Results with a measured potency or affinity are listed apart.
Columns and labels:
Parameters in all cases: scale not given: direction of the effect not stated beside the values
[1] = target: Protein translocase subunit SecA (Escherichia coli (strain K12)) (UniProt P10408); test: Assay to Identify E. coli SecA ATPase Inhibitors; format: functional; conditions: 30 µM
[2] = target: T1, Ubiquitin-activating enzyme e1, putative (Leishmania donovani (strain BPK282A1)) (UniProt E9BSI1); test: Leishmania donovani Ubiquitin Activating Enzyme (LdE1); format: functional; conditions: 30 µM
T1 sequence (whole entry): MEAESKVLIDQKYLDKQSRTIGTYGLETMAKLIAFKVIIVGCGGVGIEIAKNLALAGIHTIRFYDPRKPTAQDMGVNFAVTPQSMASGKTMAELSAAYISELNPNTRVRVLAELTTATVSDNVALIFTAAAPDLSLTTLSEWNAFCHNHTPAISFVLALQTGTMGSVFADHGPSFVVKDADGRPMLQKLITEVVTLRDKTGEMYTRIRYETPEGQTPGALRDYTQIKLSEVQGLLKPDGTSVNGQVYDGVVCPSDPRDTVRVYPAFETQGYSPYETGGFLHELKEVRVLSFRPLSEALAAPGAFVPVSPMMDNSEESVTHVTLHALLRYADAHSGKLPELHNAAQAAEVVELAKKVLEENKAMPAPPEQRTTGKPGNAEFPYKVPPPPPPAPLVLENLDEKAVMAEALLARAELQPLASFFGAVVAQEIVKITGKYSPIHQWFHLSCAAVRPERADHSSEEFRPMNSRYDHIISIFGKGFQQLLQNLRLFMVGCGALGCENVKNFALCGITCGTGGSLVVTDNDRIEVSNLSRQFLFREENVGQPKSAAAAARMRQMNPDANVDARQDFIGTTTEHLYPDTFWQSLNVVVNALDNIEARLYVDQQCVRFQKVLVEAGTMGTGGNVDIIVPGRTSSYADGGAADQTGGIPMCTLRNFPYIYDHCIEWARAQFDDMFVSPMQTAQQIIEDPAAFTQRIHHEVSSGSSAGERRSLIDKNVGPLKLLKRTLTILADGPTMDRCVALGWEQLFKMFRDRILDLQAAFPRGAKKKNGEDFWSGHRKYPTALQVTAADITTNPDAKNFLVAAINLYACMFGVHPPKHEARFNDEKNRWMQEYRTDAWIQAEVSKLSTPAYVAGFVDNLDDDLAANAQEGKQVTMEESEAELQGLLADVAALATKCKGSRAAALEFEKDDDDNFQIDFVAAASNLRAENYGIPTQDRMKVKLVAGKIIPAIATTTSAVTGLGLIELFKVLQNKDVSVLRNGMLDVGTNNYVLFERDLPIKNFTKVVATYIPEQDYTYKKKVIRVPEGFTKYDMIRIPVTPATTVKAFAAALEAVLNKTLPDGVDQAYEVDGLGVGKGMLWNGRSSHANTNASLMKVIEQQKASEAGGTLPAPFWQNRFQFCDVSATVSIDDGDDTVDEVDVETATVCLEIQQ

[3] = target: AMP-activated protein kinase, AMPK (Homo sapiens) (UniProt P54646+O43741+P54619+Q9UGJ0+Q9Y478+Q13131+Q9UGI9); test: AMP-dependent Kinase enzyme assay. An in vitro enzyme assay that detects ADP turnover that is directly proportional to AMPK activity. This uses naive AMPK that is activated during the assay with MK-8722; format: functional; conditions: 30 µM
[4] = target: Sialic acid-binding Ig-like lectin 9 (Homo sapiens) (UniProt Q9Y336); test: Hs-Siglec9 ALPHAscreen SOP 20170721; conditions: 10 µM
Trypanosoma cruzi = test: Trypanosoma cruzi phosphomannomutase and mannose-1-phosphate guanylyltransferase assay; format: functional; conditions: 10 µM
[5] = target: T2, Arginase-2, mitochondrial (Homo sapiens) (UniProt P78540); test: in vitro enzyme assay to detect the production of urea directly proportional to the activity of Arginase II; format: functional; conditions: 33.3 µM; further: in the data most compounds retested in dose-response had high values
T2 sequence (whole entry): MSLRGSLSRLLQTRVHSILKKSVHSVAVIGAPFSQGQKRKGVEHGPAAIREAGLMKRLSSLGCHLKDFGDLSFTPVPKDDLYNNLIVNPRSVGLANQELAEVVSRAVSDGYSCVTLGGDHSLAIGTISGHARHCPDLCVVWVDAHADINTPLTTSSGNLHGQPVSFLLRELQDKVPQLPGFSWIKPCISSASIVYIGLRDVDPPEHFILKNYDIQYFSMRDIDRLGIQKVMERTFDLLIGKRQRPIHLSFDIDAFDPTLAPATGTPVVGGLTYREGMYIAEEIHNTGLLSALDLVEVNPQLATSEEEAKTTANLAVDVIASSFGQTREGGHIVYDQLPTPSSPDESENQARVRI

[6] = target: T3, Proteasome subunit beta (Trypanosoma cruzi) (UniProt O96673); test: Trypanosoma cruzi proteasome chymotrypsin-like activity (TcProtChymo) assay.; further: in the data most compounds retested in dose-response had high values; format: functional; conditions: 9.37 µM
T3 sequence (whole entry): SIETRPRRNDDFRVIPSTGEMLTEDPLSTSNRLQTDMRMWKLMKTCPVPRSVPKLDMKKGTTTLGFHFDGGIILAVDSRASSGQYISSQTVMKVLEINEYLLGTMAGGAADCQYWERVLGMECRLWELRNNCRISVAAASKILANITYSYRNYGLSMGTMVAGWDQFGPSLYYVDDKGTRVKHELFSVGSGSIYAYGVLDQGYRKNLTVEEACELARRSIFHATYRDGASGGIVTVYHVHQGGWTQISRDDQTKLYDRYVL

Homo sapiens = species: Homo sapiens; test: To identify inhibition of the IFN signalling (Jak-Stat) pathway via expression of an eGFP reporter gene under the control of an IFN-stimulated response element (ISRE) containing MxA promoter.; format: functional; conditions: 30 µM
[7] = target: T4, Tyrosyl-tRNA synthetase, putative (Trypanosoma cruzi (strain CL Brener)) (UniProt Q4DSP6); test: Trypanosoma cruzi tyrosyl tRNA synthetase (TcYRS) _High Tyrosine SOP; format: functional; conditions: 30 µM; further: in the data most compounds retested in dose-response had high values
T4 sequence (whole entry): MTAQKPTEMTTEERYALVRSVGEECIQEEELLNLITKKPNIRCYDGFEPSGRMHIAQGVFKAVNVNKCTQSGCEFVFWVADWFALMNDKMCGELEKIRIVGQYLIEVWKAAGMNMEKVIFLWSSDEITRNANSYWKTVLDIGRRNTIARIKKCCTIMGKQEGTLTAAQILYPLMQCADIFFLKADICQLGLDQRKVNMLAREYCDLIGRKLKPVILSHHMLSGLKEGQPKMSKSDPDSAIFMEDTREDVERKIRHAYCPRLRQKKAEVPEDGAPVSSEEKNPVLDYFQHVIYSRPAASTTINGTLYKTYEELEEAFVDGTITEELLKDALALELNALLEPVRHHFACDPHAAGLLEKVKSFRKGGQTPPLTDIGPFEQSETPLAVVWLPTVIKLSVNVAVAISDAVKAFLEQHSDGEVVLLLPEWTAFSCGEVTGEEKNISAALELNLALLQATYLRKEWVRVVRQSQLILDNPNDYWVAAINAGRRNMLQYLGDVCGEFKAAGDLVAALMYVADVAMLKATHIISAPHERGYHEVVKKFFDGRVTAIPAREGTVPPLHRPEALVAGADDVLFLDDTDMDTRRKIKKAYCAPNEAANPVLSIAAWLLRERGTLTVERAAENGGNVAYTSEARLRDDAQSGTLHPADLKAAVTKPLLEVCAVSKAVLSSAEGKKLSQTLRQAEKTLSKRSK

[8] = target: T4, Tyrosyl-tRNA synthetase, putative (Trypanosoma cruzi (strain CL Brener)); test: Trypanosoma cruzi tyrosyl tRNA synthetase (TcYRS) SOP; format: functional; conditions: 30 µM
[9] = target: Chromo domain-containing protein 1 (Saccharomyces cerevisiae (strain ATCC 204508 / S288c) (Baker's yeast)) (UniProt P32657); test: ScCHD-1 Enzyme Inhibition Assay; format: functional; conditions: 30 µM; further: in the data most compounds retested in dose-response had high values
Chain of Chromo domain-containing protein 1 (Saccharomyces cerevisiae (strain ATCC 204508 / S288c) (Baker's yeast)) (P32657 whole entry, the tested form may be a part): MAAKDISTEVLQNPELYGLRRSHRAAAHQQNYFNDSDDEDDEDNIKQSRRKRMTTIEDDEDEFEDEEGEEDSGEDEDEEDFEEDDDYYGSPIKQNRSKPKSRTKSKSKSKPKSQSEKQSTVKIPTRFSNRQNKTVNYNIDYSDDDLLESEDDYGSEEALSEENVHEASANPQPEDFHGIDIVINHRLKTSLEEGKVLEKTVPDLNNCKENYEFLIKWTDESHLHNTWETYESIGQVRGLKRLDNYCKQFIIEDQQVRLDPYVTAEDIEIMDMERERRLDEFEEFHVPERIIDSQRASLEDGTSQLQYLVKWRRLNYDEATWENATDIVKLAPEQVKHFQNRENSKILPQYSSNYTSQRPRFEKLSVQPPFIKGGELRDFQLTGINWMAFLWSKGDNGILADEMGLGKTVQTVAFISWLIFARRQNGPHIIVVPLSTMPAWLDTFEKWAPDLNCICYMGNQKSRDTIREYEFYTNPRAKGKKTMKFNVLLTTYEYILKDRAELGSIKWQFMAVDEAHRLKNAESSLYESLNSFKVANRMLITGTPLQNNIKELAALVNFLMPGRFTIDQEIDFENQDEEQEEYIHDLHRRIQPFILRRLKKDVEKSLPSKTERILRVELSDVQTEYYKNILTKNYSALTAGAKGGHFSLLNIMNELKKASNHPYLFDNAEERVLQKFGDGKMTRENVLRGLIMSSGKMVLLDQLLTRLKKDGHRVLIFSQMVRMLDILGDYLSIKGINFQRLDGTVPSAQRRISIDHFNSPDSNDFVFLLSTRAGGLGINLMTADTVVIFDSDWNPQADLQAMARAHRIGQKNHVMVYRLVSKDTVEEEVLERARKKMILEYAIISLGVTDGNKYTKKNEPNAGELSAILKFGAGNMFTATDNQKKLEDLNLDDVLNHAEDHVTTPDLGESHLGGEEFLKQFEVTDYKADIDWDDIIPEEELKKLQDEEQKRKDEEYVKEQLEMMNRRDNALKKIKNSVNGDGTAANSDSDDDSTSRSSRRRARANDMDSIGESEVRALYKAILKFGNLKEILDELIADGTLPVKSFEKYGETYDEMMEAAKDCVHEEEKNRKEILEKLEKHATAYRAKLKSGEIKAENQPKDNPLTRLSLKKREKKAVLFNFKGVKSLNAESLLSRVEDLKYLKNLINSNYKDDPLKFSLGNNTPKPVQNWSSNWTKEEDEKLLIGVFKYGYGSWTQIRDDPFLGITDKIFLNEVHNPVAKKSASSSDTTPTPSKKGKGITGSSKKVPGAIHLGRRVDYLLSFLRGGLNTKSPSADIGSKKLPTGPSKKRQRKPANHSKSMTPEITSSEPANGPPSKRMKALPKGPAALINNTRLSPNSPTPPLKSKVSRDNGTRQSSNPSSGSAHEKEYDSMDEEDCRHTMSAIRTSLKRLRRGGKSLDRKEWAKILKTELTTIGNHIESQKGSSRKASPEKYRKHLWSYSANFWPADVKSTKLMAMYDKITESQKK

Chain of Sialic acid-binding Ig-like lectin 9 (Homo sapiens) (Q9Y336 whole entry): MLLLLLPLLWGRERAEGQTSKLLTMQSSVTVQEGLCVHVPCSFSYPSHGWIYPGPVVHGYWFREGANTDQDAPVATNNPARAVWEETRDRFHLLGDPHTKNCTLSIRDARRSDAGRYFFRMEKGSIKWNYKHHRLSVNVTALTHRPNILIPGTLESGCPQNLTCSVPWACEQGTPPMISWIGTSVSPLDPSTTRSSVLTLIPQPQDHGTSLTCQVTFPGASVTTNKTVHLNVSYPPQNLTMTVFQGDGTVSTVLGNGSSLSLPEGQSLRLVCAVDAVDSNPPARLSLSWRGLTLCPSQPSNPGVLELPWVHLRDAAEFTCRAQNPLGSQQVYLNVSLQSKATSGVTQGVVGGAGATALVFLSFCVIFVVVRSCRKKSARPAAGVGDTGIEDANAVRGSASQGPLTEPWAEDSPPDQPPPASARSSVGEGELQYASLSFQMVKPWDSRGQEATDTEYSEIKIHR
Chain of Protein translocase subunit SecA (Escherichia coli (strain K12)) (P10408 whole entry): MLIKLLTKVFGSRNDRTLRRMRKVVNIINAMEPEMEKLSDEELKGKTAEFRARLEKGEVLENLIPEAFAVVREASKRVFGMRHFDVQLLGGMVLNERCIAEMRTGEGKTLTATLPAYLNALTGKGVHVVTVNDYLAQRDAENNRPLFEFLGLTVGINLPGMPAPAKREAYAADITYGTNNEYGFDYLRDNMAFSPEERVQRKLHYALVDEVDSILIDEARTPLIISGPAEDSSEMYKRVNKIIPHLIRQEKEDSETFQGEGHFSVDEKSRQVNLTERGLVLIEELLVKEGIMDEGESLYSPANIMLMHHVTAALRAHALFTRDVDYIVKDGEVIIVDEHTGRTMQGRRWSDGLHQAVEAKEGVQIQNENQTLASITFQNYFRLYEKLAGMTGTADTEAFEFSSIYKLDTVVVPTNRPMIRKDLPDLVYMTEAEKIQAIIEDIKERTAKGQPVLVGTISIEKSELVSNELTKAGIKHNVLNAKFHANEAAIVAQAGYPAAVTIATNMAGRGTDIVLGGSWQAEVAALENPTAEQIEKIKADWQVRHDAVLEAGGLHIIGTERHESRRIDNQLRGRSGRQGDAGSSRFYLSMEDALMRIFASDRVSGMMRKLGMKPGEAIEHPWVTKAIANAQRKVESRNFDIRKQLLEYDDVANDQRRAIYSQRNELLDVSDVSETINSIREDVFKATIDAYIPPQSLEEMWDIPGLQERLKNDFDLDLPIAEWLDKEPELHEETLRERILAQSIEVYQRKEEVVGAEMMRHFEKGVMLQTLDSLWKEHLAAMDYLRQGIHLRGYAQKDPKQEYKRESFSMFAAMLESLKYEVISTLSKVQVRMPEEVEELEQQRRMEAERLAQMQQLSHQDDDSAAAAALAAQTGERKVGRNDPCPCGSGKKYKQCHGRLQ

| Structure (SMILES) | Percent Effect [1] [%] | Percent Effect [2] [%] | Percent Effect [3] [%] | Percent Effect [4] [%] | Percent Effect (Trypanosoma cruzi) [%] | Percent Effect [5] [%] | Percent Effect [6] [%] | Percent Effect (Homo sapiens) [%] | Percent Effect [7] [%] | Percent Effect [8] [%] | Percent Effect [9] [%] |
| --- | --- | --- | --- | --- | --- | --- | --- | --- | --- | --- | --- |
| O=C1CC2(CCN(c3nncs3)C2)CN1c1ccccc1 (stereo unspecified) | -2.98 | 5.41 | -3.44 | 2.02 | -5.66 | 4.58 | 12.4 | -3.33 | 4.95 | 11 | 0.436 |
| OC1(CN2CCCC2)CCCN(Cc2ccc(F)cc2Cl)C1 (stereo unspecified) | -2.56 | 0 | -4.18 | -3.78 | -7.5 | 3.12 | 12 | 5.3 | 3.83 | 11.1 | -3.94 |
| c1cc2n(n1)CC(CNCc1ccc(OCC3CC3)nc1)CN2 (stereo unspecified) | -1.23 | 20.8 | 11.1 | 4.04 | 7.68 | 0.356 | 3.04 | -0.525 | 13.6 | 24.4 | -9.69 |
| Cc1nc(C)n(C2CCCN(C(=O)CCCOc3ccccc3)C2)n1 (stereo unspecified) | -1.32 | 0 | 6.84 | 4.93 | 1.5 | -2.85 | -1.18 | -22.8 | 2.91 | 9.76 | -5.8 |
| O=C(NCc1cc(=O)n2c(n1)CN(CC1CCOC1)CCC2)C1CC1 (stereo unspecified) | 0.233 | 2.74 | -1.09 | 5.91 | 6.35 | -0.399 | 6.76 | -4.97 | 3.12 | 11.1 | -3.69 |
| O=C(CN1CCCCC1Cn1cncn1)NCCc1ccc(F)cc1 (stereo unspecified) | -0.868 | 15.2 | -4.02 | -10.5 | -6.89 | -2.28 | 8.27 | 37.4 | 8.37 | 11.4 | -9.46 |
| COc1cc2cc(C(=O)O)n(C)c2cc1OC | -4.26 | -4 | 7.45 | 10.6 | -0.982 | -10 | 9.61 | -15.2 | 4.23 | 0 | -6.18 |
| O=C(c1cc(COc2ccc3c(c2)OCO3)[nH]n1)N1CC=CC1CO (stereo unspecified) | -3.88 | -2.74 | 9.97 | 22.3 | -5.36 | 0.399 | 15.3 | 9.04 | 3.12 | -8.64 | 0.567 |
| CCNc1cc2c(nn1)CCN(C(=O)c1ccc3cc[nH]c3c1)C2 | -5.7 | 5.26 | 1.7 | 1.43 | 6.96 | -2.3 | 1.34 | -2.63 | 8.33 | 19.5 | -7.29 |
| CN(C)C(C(=O)N1CCC(N2CCSCC2)CC1)c1ccccc1F (stereo unspecified) | -0.819 | 12.5 | -3.64 | 4.95 | 1.46 | 22.5 | 20.7 | -4.19 | 10.5 | 20.5 | -1.59 |
| CCCc1n[nH]c(C2CN(C(=O)c3ccco3)CCO2)n1 (stereo unspecified) | -3.05 | 0 | 2.64 | -8.28 | -1.03 | 2.52 | 8.71 | -11.3 | 0.493 | -1.24 | 13.1 |

— ChEMBL document CHEMBL3988442, “University of Dundee, Small-Polar-MMV Screening Library” (2021)
